From PubChem BioAssay
An excerpt weighted towards active compounds, which were near 1.6% of everything screened.
KCNQ2 pot = KCNQ2 (rat) channel potentiation. O88943. CHO-K1 KCNQ2, FluxOR thallium flux fluorescence; active compounds read high. B-score at 10 µM. actives 0.54% (n = 310,000);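 active = fluorescence ratio B-score at least 3 SD of library B-scores, with initial fluorescence B-score within 3 of them, cut at about 5.3 in these data; same plate scores as AID 2156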;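 note: B-score of peak minus minimum over baseline fluorescence ratio after K+ and Tl+ stimulus; positive B-score means potentiation of KCNQ2 with more thallium influx and brighter signal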
KCNQ2 inh = inhibitors of rat KCNQ2 potassium channel. B-score at 10 µM. AID 2156. actives 1.1% (n = 310,000). O88943. CHO-K1 KCNQ2, FluxOR thallium flux, 20 min; active compounds read low;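 active = fluorescence ratio B-score at most minus 3 library SDs, with starting brightness B-score within 2 library SDs, cut at about -5.5 in these data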
* = called active by the depositor; i = inactive; · = no result shown.

SMILES	KCNQ2 pot	KCNQ2 inh
COc1ccc(CN(C(=O)CSc2nnc(-c3c[nH]c4ccccc34)o2)c2ccc(F)cc2)cc1OC	-6.97	-6.97*
COc1ccc(-c2[nH]n(-c3ccc([N+](=O)[O-])cc3)c(=O)c2C=NCCN2CCNCC2)cc1	·	i
CC(C)(C)n1nnnc1C(c1cccc(C#N)c1)N1CCC(Cc2ccccc2)CC1 (centres undefined)	0.94	i
Cc1cc(/C=C(\C#N)C(=O)NCc2ccco2)c(C)n1-c1cccnc1	0.47	i
CCC(=O)NC(=S)N1CCN(c2ccc([N+](=O)[O-])cc2Cl)CC1	0.35	i
COc1ccc(N=C2S/C(=C\c3ccc(C)o3)C(=O)N2CC(C)C)cc1	-6.09	-6.09*
O=C(O)c1cc(N/N=C/C(Cl)=C/c2ccccc2)ccc1Cl	5.32*	i
C=CCn1c(=O)c(C(=O)Nc2cccnc2)c(O)c2ccccc21	·	i
CC1CC(C)CN(CCCNC(=O)CN2C(=O)CSc3ccc(S(=O)(=O)N4CCCCC4)cc32)C1 (centres undefined)	0.81	i
O=[N+]([O-])c1cccc(-n2cccc2/C=N/Nc2nc(N3CCCCC3)nc(N3CCCCC3)n2)c1	·	i
Cc1ccc(C)n1-c1ccc(C(=O)NN)s1	-5.68	-5.68*
O=C(c1ccc(Cl)c(Cl)c1)N(Cc1ccco1)c1ccc(O)cc1	-6.39	-6.39*
Cc1cccc(-n2cc(CN(C)Cc3nccn3C)c(-c3cccc(F)c3)n2)c1	-6.71	-6.71*
O=C(NCc1ccc(Cl)cc1)c1ccccc1CCc1ccccc1	4.09	i
COc1ccc(NC(=O)C(OC)c2ccccc2)cc1Cl (centres undefined)	2.5	i
COc1cccc(NC(=O)C2C3C=CC4(O3)C2C(=O)N(CCCN2CCCC(C)C2)C4C(=O)NC2CCCCC2C)c1 (centres undefined)	0.83	i
O=Nc1c(-c2cccc([N+](=O)[O-])c2)nc2ncccn12	·	i
Cc1nn2c(N3CCN(C(=O)c4ccco4)CC3)cc(C(C)(C)C)nc2c1-c1ccccc1	-6.51	-6.51*
N/C(=N\OCc1ccc([N+](=O)[O-])cc1)c1ccncc1	·	i
NNC(=O)CN1C(=O)Nc2ccc(Cl)cc2C1c1ccccc1 (centres undefined)	2.26	i
C=CCn1c(O)c(N=NC(=S)Nc2cccc(OC)c2)c2ccccc21	11.8*	i
O=C1CSC(c2ccccc2[N+](=O)[O-])N1CCc1ccccc1 (centres undefined)	·	i
COC(=O)[C@H](CC(C)C)NC(=O)NCCC1=CCCCC1	·	i
CN(C)c1ccc(C(=O)Nc2ccc(O)c3c(=O)cc(-c4ccccc4Cl)oc23)cc1	-5.85	-5.85*
COc1cc(CCCN2C(=O)C(=O)NC[C@H]2Cc2cccc3ccccc23)cc(OC)c1OC	9.64*	i
SMILES	KCNQ2 pot	KCNQ2 inh
N=C1S/C(=C\c2ccco2)C(=O)N1c1nccs1	9.12*	i
C/C=C/c1ccc(OCCN2CCc3ccccc3C2)c(OC)c1	·	i
Cc1cccc(C)c1OCc1nc2ccccc2[nH]1	-5.72	-5.72*
Cc1ccc(C(=O)c2ccc([N+](=O)[O-])cc2)cc1C	5.57*	i
CCOc1ccc(S(=O)(=O)N2CCC(C(=O)NCc3cccnc3)CC2)cc1	·	i
O=C(COc1ccccc1)NCCSCc1ccc(Cl)cc1	-6.57	-6.57*
Cc1ccc(C(=O)Nn2cnnc2)cc1S(=O)(=O)N1CCOCC1	0.11	i
Cc1ccc(N(CC(=O)NCc2ccco2)C(=O)CNS(=O)(=O)c2ccccc2)c(C)c1	0.03	i
CC(C)(C)c1ccc(Cn2nc(CC(=O)O)c3ccccc3c2=O)cc1	0.7	i
COC(=O)c1cc(S(=O)(=O)N2CCCCC2)c[nH]1	·	i
CCOc1ccccc1OCCC(=O)OCC(=O)Nc1c(C)cc(C)cc1C	·	i
COc1cc(-c2c(NC(=O)c3ccco3)oc3ccccc3c2=O)cc(OC)c1OC	1.43	i
O=C(CCCl)N1CCN(c2nc(-c3ccccc3)cs2)CC1	1.01	i
Cc1ccc2c(c1)N(S(=O)(=O)c1ccc(F)cc1)C(C(C)(C)C)CO2 (centres undefined)	-6.9	-6.9*
O=C(COC(=O)Cc1cccc(C(F)(F)F)c1)Nc1ccccc1	1.43	i
COCCNC(=O)c1ccccc1NC(=O)c1ccc(Cl)c(S(=O)(=O)Nc2ccc(C)cc2C)c1	·	i
Cc1ccc2c(c1)N(C(=O)CCC(=O)N1CCN(c3ccccc3)CC1)CCO2	0.01	i
N#CCCn1nc(-c2ccccc2)c2ccccc2c1=O	·	i
CCOC(=O)N1CCc2c(sc3c2c(=O)n(Cc2ccccc2)c(=O)n3CC(=O)NCC2CCCO2)C1 (centres undefined)	0.43	i
Cc1cccc(-n2c(SC(C)C(=O)O)nc3sc4c(c3c2=O)CCCC4)c1 (centres undefined)	1.1	i
COCCNC(=O)C(c1ccc(F)cc1)N(C(=O)CCC(=O)Nc1ccccn1)C1CCCCC1 (centres undefined)	0.58	i
CCn1c(NCc2cc(Cl)ccc2O)nc2ccccc21	-5.62	-5.62*
